assay: 384-well plate pilot, post-Golgi transport modulator project, inhibition of yeast transport mutant growth (AID 636); settings: absorbance 615 nm, about 18 h, hits give high values; in the data active means inhibition above about 31%; inactive means the rest

inhibition, inactive:
CN(Cc1cccs1)c1ncnc2sccc12 -4.87%
CCOC(=O)N1CCN(C(=O)CN(c2ccc(C)cc2)S(=O)(=O)c2c(C)noc2C)CC1 -4.73%
Cc1c2c(nc3nc4ccccc4n13)CC(C)(C)CC2=O -3.42%
COc1ccccc1OC(=O)c1ccc2nsnc2c1 -8.16%
CCN(CCCNC(=O)c1cn(CC)c2ccc(S(=O)(=O)N(C)C)cc2c1=O)c1cccc(C)c1 -2.8%
O=C(O)C1CC(=O)N(c2ccc(OCc3ccccc3Cl)cc2)C1 (stereo not given) 0%
C=CCOc1ccc(C2C(C(=O)c3ccco3)=C(O)C(=O)N2Cc2cccnc2)cc1 (stereo not given) -1.71%
[N-]=[N+]=CC(=O)CC(c1ccccc1)N1C(=O)c2ccccc2C1=O (stereo not given) -0.91%
CCC1(c2ccc(F)cc2)NC(=O)N(CC(=O)c2ccc[nH]2)C1=O (stereo not given) -2.08%
c1csc(-c2nc3nc4ccccc4nc3n2Cc2ccc3c(c2)OCO3)c1 10.5%
Cc1n[nH]c(C)c1S(=O)(=O)N1CCN(c2ccccn2)CC1 -0.26%
Cn1c(=O)c2c(nc(NCCc3ccccc3)n2CC(=O)NCCc2ccccc2)n(C)c1=O -1.05%
Cc1cc(Br)ccc1NC(=O)CCN1C(=O)c2ccncc2C1=O -3.78%
COc1ccccc1Oc1coc2c(CN3CCN(C)CC3)c(O)ccc2c1=O -1.82%
O=C(Nc1ccccc1N1CCN(c2ccc(F)cc2)CC1)c1ccccc1 -5.87%
